The text below walks through data of PubChem BioAssay (Tox21).

The nature of test [1]: qHTS assay to identify small molecule antagonists of the estrogen receptor beta (ER-beta) signaling pathway - cell viability counter screen (AID 1259382). Note: nearly all actives have a fitted effect of over 55% in size. Note: potency is the fitted concentration of half-maximal effect. The essentials: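 Cytotoxicity was measured in the same wells by CellTiter-Glo luminescence after 30 min at room temperature. Cells were ER-beta-bla HEK293T in charcoal-stripped serum, given compound together with 1 nM E2 and incubated 16 h at 37C.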

Test [2] deals with Estrogen receptor (Homo sapiens) (UniProt P03372). As to the kind of experiment: qHTS assay to identify small molecule agonists of the estrogen receptor alpha (ER-alpha) signaling pathway in the presence of an antagonist (AID 1259383; calls by dose curve; note: nearly all actives have a fitted effect of over 15% in size; note: potency is the fitted concentration of half-maximal effect; for activation: top concentration of the series differs between compounds). The essentials: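 Agonist-mode confirmation run in the presence of 10.0nM (final) ICI-182,780 antagonist. The reporter was ERE-driven luciferase in VM7Luc4E2 cells, grown in charcoal-stripped serum. Cells were exposed to 15-concentration compound series for 22hr, then ONE-Glo luminescence was read.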
Sequence of Estrogen receptor (Homo sapiens) (P03372 whole entry, looked up): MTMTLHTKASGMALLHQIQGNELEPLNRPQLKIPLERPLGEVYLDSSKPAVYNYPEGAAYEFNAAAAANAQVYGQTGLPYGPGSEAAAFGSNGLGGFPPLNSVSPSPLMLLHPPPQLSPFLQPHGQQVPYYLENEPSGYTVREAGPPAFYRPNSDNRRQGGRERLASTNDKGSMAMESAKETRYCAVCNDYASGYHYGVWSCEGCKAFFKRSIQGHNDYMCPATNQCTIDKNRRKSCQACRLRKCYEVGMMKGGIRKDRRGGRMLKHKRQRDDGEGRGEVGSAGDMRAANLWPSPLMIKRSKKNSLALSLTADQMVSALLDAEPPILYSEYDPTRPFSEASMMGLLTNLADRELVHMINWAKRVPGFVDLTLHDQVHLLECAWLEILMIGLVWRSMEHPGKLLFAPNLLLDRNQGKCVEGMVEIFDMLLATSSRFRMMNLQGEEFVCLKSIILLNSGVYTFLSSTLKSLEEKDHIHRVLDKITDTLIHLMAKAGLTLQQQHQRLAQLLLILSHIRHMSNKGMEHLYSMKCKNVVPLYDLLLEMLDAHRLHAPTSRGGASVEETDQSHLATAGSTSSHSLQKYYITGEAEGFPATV
On the technique in general: Quantitative high-throughput screening tests each substance at several concentrations.

Test [3] is described as follows: qHTS assay to identify small molecule agonists or antagonists of the thyroid stimulating hormone receptor (TSHR) signaling pathway - wild type cell line counter screen (AID 1259384; calls by dose curve; note: potency is the fitted concentration of half-maximal effect). The essentials:
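Wild-type Hek293 cells, 800/well, 18 h at 37C, then compound with Ro20-1724 for 30 min RT. cAMP by HTRF (cAMP-d2/anti-cAMP cryptate), 1 h RT, fluorescence read. 15 concentrations, triplicates.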

Test [4] concerns the target Thyrotropin receptor (Homo sapiens) (UniProt P16473). As to the kind of experiment: qHTS assay to identify small molecule antagonists of the thyroid stimulating hormone receptor (TSHR) signaling pathway (AID 1259385; calls by dose curve; note: nearly all actives have a fitted effect of over 20% in size; note: potency is the fitted concentration of half-maximal effect). The essentials:
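TSHR-HEK293 cells (800/well) plated 18 h, then compounds with Ro20-1724 and TSH at 1.5 ng/mL final, 30 min at room temperature. cAMP quantified by HTRF (cAMP-d2/anti-cAMP-cryptate, 1 h); 15 concentrations in triplicate.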

Test [5] in a line: qHTS assay to identify small molecule agonists of the estrogen receptor alpha (ER-alpha) signaling pathway in the presence of an antagonist - cell viability counter screen (AID 1259386). Note: nearly all actives have a fitted effect of over 30% in size. Note: potency is the fitted concentration of half-maximal effect. The essentials: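 Compounds tested at 15 concentrations for 22 h at 37C alongside 10.0nM (final) ICI-182,780 antagonist, in VM7Luc4E2 cells grown in phenol red-free, charcoal-stripped medium. Viability read by CellTiter-Fluor fluorescence after 1 h reagent incubation.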

Test [6] concerns the target Progesterone receptor (Homo sapiens) (UniProt P06401). Nature of the test: qHTS assay to identify small molecule agonists of the progesterone receptor (PR) signaling pathway (AID 1346784; calls by dose curve; note: nearly all actives have a fitted effect of over 30% in size). The essentials:
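Cells (PR-UAS-bla HEK 293T, GripTite) were plated in assay medium containing 2% charcoal-stripped FBS and incubated 6 hr. Test compounds in DMSO were added for 16 hr at 37C. FRET substrate was then loaded for 2 hr at room temperature before fluorescence reading.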

Test [7] is described as follows: qHTS assay to identify small molecule agonists of the progesterone receptor (PR) signaling pathway - cell viability counter screen (AID 1346799; calls by dose curve; note: nearly all actives have a fitted effect of over 45% in size). In a few lines: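 Cells (PR-UAS-bla HEK293T) are plated at 3,000/well in 2% charcoal-stripped FBS medium, rested 6 hr, dosed and incubated 16 hr at 37C. CellTiter-Glo is then added and luminescence measured after 30 min at room temperature.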

A short description of test [8]: qHTS assay to identify small molecule antagonists of the TGF-beta/Smad signaling pathway - cell viability counter screen (AID 1346824). Note: nearly all actives have a fitted effect of over 50% in size. The essentials: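 SBE-bla HEK 293T cells, incubated overnight, then compound plus 0.25 ng/mL TGF-beta1 (stock added) for 5 hr at 37 C. Viability was read in the same wells by CellTiter-Glo luminescence after 30 min at room temperature.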

The nature of test [9]: qHTS assay to identify small molecule agonists of the TGF-beta/Smad signaling pathway - cell viability counter screen (AID 1346829). Note: nearly all actives have a fitted effect of over 45% in size. Note: potency is the fitted concentration of half-maximal effect. The essentials:
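Same-well cytotoxicity: CellTiter-Glo added after the 2 hr room-temperature beta-lactamase substrate step, luminescence measured 30 min later; cells had 5 hr of compound at 37 C.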

A short description of test [10]: qHTS assay to identify small molecule agonists of the TGF-beta/Smad signaling pathway (AID 1346859; active = well fitted activation curve with a large enough effect in the signal ratio in the repeat runs, not every such curve was filed as active; the % refers to the signal ratio; note: series mostly up to about 77 µM). In a few lines: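 Reporter line: HEK 293T with stably integrated SBE-controlled beta-lactamase. Compound exposure lasts 5 hr at 37 C and 5% CO2; substrate loading follows for 2 hr at room temperature, with emission read at 460 and 530 nm.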
Test [11] has as its target Thyrotropin-releasing hormone receptor (Homo sapiens) (UniProt P34981). Nature of the test: qHTS assay to identify small molecule antagonists of the thyrotropin-releasing hormone receptor (TRHR) signaling pathway (AID 1346877; active = well fitted inhibition curve with a large enough effect in the repeat runs, not every such curve was filed as active; note: potency is the fitted concentration of half-maximal effect). The essentials: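 Antagonist mode: after a 5 min room-temperature compound exposure, cells were stimulated with 1 nM (final) TRH. Dye-loaded TRHR-HEK293 cells were used, and calcium-dependent fluorescence was followed for 3 min, with 15-point titrations run in triplicate.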

Test [12] in a line: Human pregnane X receptor (PXR) small molecule agonists, qHTS cell viability counter screen (AID 1346977). Note: nearly all actives have a fitted effect of over 50% in size. Note: potency is the fitted concentration of half-maximal effect. The essentials: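 Cytotoxicity counter screen run in the same wells as the PXR luciferase assay, using PXR-Luc HepG2 cells in charcoal-stripped serum medium. Viability: CellTiter-Fluor fluorescence after 24hr compound treatment.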
A short description of test [13]: Caspase-3/7 induction in HepG2 cells by small molecules, qHTS assay (AID 1346978). Note: nearly all actives have a fitted effect of over 15% in size. The essentials: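 Wild-type HepG2 cells, 2,000/well, settled 5 hr at 37 C and 5% CO2, then compound-treated for 17 hr; caspase-3/7 activity read by luminescent Caspase-Glo 3/7 after 30 min at room temperature.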
Test [14] can be described thus: Caspase-3/7 induction in CHO-K1 cells by small molecules, qHTS assay (AID 1346980). Note: nearly all actives have a fitted effect of over 15% in size. Note: potency is the fitted concentration of half-maximal effect. The essentials: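 Wild-type CHO-K1 cells exposed to compounds for 17hr at 37 C, 5% CO2. Caspase-3/7 activity then measured by Caspase-Glo 3/7 luminescence after 30min at room temperature.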
Test [15] can be described thus: Caspase-3/7 induction in HepG2 cells by small molecules, qHTS cell viability counter screen (AID 1346981). Note: nearly all actives have a fitted effect of over 30% in size. Note: potency is the fitted concentration of half-maximal effect. The essentials: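 CellTiter-Fluor fluorescence measured viability in the same wells used for Caspase-Glo 3/7. HepG2 (wild type) at 2,000 cells/well were pre-incubated 5 hr, dosed, and given reagent at 16 hr, with 1 hr further at 37C.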
Test [16] has as its target Nuclear receptor subfamily 1 group I member 2 (Homo sapiens) (UniProt O75469). Nature of the test: Human pregnane X receptor (PXR) small molecule agonists, qHTS assay (AID 1346982). Note: nearly all actives have a fitted effect of over 35% in size. Note: potency is the fitted concentration of half-maximal effect. In a few lines: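 Agonist mode: luminescence from ONE-Glo after 24 h compound exposure at 37C in HepG2 cells carrying hPXR-responsive CYP3A4 luciferase, plated in charcoal-stripped serum medium 5 h beforehand.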

Test [17] can be described thus: qHTS assay to identify small molecule antagonists of the progesterone receptor (PR) signaling pathway - cell viability counter screen (AID 1346798). Note: series mostly up to about 92 µM; nearly all actives have a fitted effect of over 50% in size. The essentials: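 Counter screen for cytotoxicity: viability of PR-UAS-bla HEK293T cells was measured with CellTiter-Glo luminescence following 16 hr compound exposure in the presence of R5020.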
Test [18] concerns the target Thyrotropin-releasing hormone receptor (Homo sapiens) (UniProt P34981). As to the kind of experiment: qHTS assay to identify small molecule agonists of the thyrotropin-releasing hormone receptor (TRHR) signaling pathway (AID 1346891; calls by dose curve;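 note: HEK293 cells expressing TRHR with calcium dye readout; series mostly up to about 58 µM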). The essentials:
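Cells: TRHR-Hek293, seeded and incubated 18 h. Dye loading: 2 h at 37 °C. Compound added from DMSO stock by pin tool. Read-out: kinetic calcium fluorescence over 3 min.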

For test [19], the target named is Progesterone receptor (Homo sapiens) (UniProt P06401). Nature of the test: qHTS assay to identify small molecule antagonists of the progesterone receptor (PR) signaling pathway (AID 1346795; active = well fitted inhibition curve with a large enough effect in the signal ratio in the repeat runs, not every such curve was filed as active; the % refers to the signal ratio; note: potency is the fitted concentration of half-maximal effect). In a few lines:
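Antagonist mode: compounds tested against 1 nM (final) promegestone stimulation in HEK293T cells expressing PR-UAS-bla reporter, 16 hr at 37C, 5% CO2; beta-lactamase activity detected via B/G FRET substrate after 2 hr at room temperature.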

Test [20] is described as follows: Caspase-3/7 induction in CHO-K1 cells by small molecules, qHTS cell viability counter screen (AID 1346979). Note: potency is the fitted concentration of half-maximal effect; nearly all actives have a fitted effect of over 35% in size. In a few lines: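 Cytotoxicity counter screen run in parallel with the caspase-3/7 assay: CHO-K1 cells, 16hr compound treatment at 37C, then CellTiter-Fluor for 1hr before fluorescence reading.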

Inconclusive results are not listed. Calls of active or inactive are those of the source. Unless noted, calls come from the whole dose curve; as a rule, active = well fitted curve in the direction sought with a large enough effect in the repeat runs; inconclusive = weak or mixed curves; inactive = no such curve, though single readings can be large; an effect the other way counts as inactive or inconclusive.

Sequence of Progesterone receptor (Homo sapiens) (P06401 whole entry, looked up): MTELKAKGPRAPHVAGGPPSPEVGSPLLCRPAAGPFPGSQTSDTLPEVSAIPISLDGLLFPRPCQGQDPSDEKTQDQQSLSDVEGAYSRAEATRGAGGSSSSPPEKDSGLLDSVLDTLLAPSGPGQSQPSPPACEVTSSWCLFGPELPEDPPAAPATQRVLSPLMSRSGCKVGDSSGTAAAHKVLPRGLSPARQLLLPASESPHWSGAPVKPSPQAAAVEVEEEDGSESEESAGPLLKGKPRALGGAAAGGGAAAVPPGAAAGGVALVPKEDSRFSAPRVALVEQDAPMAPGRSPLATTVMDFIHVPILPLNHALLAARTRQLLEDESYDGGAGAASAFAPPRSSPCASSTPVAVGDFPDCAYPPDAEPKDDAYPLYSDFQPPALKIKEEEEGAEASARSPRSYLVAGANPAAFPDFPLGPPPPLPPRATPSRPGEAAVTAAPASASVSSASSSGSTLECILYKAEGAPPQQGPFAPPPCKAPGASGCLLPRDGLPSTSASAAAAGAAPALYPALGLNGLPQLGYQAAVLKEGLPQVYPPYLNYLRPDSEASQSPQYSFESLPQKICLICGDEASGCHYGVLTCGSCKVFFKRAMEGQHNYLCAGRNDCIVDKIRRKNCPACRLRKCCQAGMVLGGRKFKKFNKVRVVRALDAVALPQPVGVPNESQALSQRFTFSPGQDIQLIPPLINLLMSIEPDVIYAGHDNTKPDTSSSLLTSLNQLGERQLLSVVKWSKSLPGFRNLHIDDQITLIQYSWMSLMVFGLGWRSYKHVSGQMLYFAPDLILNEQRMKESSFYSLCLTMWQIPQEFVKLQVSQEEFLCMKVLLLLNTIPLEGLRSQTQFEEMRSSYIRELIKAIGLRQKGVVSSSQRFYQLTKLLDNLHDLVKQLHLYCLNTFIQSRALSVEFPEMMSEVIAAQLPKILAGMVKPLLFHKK
Sequence of Thyrotropin-releasing hormone receptor (Homo sapiens) (P34981 whole entry, looked up): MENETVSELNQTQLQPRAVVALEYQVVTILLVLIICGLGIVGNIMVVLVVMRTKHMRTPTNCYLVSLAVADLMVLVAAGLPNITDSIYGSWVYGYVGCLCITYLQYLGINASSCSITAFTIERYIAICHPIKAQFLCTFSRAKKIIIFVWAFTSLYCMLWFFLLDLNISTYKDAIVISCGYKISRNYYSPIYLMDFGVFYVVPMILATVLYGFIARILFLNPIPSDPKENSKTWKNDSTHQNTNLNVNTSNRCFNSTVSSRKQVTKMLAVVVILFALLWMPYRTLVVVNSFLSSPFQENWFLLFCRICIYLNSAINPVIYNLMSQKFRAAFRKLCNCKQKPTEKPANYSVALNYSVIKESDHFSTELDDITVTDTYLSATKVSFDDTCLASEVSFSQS
Sequence of Thyrotropin receptor (Homo sapiens) (P16473 whole entry, looked up): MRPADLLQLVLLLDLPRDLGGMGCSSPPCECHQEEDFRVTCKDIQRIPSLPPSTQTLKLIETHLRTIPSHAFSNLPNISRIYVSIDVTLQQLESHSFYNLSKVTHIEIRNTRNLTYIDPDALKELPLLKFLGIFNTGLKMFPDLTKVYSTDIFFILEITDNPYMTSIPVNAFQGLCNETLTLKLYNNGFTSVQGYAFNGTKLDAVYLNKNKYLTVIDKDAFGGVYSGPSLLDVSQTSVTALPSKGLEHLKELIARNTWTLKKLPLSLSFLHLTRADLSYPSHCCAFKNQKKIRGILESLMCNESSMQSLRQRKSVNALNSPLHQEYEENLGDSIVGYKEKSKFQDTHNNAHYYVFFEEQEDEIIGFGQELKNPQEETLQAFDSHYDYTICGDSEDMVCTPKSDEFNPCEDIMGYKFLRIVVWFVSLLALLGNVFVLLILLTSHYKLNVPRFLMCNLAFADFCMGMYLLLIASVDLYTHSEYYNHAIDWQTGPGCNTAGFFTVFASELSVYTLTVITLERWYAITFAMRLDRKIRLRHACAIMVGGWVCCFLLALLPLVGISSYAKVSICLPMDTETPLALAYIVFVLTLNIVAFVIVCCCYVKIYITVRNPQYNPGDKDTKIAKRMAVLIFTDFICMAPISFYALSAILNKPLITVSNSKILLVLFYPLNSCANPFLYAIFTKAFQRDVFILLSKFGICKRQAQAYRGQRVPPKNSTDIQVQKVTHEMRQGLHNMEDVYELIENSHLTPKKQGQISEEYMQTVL
Sequence of Nuclear receptor subfamily 1 group I member 2 (Homo sapiens) (O75469 whole entry, looked up): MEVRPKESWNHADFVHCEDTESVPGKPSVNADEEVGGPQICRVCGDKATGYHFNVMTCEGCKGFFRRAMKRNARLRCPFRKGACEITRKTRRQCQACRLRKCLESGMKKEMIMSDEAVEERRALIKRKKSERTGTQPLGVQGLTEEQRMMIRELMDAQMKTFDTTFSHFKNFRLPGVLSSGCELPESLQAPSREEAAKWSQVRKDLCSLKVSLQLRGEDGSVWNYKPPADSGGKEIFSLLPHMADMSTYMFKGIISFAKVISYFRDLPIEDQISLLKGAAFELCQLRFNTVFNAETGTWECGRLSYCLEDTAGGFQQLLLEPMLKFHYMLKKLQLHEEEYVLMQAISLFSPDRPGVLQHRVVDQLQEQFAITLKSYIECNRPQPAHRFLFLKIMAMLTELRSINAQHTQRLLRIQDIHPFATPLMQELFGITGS

Regarding `COCCC(=O)OC`, the Potency entry in test [1], in test [2], in test [3], in [4], in test [5] and in test [7] was “inactive” each time. In addition, the Potency result in test [8], in [9], in test [11], in test [12], in [13] and in test [14] was “inactive” each time. In addition, the Potency entry in [15] and in test [16] was “inactive” throughout. Also, the result in [6] and in test [10] was inactive.

Turning to `C/C=C/C(=O)OCC(C)C`, the Potency entry in test [1], in [2], in test [3], in test [4], in [5] and in [17] was “inactive” throughout. Besides, the Potency result in test [7], in [8], in test [9], in [11], in [18] and in [12] was “inactive” in each case. Also, the Potency entry in test [13], in [14] and in test [15] was “inactive” throughout. For the same compound, the outcome in [6] and in test [10] was inactive.

For the compound `CCN(CC)c1ccc(N=Nc2ccccc2)cc1`, the Potency in test [1] is 30.6 µM (active); in test [2] it was 0.193 µM (active); in test [4], 68.6 µM (active); in test [5], 30.6 µM (active); in test [19], 19.3 µM (active); in [12], 27.3 µM (active). The Potency in test [15] was 27.3 µM (active); in [16], 1.37 µM (active). Moreover, the Potency entry in [3], in test [17], in test [9], in [13] and in test [14] was “inactive” in each case. For the same compound, the compound was classed as inactive in [10].

Turning to `CC(O)(c1ccc(Cl)cc1)c1ccc(Cl)cc1`, the Potency result in test [1], in [2], in test [3], in test [4], in [5] and in test [7] was “inactive” throughout. For the same compound, the Potency entry in test [8], in [9], in test [14] and in test [15] was “inactive” each time. For the same compound, the outcome in [6] and in [10] was inactive. The Potency in [16] was 27.3 µM (active).

As to `C1=CCCC1`, the Potency result in test [1], in [2], in test [3], in test [4], in test [5] and in test [17] was “inactive” throughout. In addition, the Potency entry in test [7], in test [8], in [9], in test [18], in test [12] and in test [13] was “inactive” throughout. In addition, the Potency result in [14], in test [15] and in [16] was “inactive” throughout. Further, the outcome in test [10] was inactive.

On to `CCCCCCCCSCc1cc(C)c(O)c(CSCCCCCCCC)c1`, for which the Potency result in [1], in [2], in [3], in [4], in [5] and in test [17] was “inactive” each time. Besides, the Potency result in test [7], in test [8], in test [9], in [11], in test [18] and in [12] was “inactive” in each case. The Potency entry in [13], in test [14], in [15] and in test [16] was “inactive” each time. Moreover, the outcome in [6] and in [10] was inactive.

With `Cc1ccc(S(=O)(=O)C(I)I)cc1`, the Potency in test [1] was 30.6 µM (active); in test [3], 9.69 µM (active); in [4], 68.6 µM (active); in test [5], 68.6 µM (active); in test [9], 49 µM (active); in test [11], 10.7 µM (active). Further, the Potency in [12] is 27.3 µM (active); in test [20], 15.4 µM (active); in test [14], 12.2 µM (active); in test [15], 54.5 µM (active); in test [16], 19.3 µM (active). Further, the Potency result in [2] and in test [13] was “inactive” each time. For the same compound, the outcome in test [10] was inactive.
